TrxR1 substrate – rat thioredoxin reductase 1 substrate activity | purified TrxR1 substrate turnover, NADPH consumption readout | Potency, µM (top dose mostly 114 µM), for the others: at the top dose activity change, negative = substrate turnover | 390,000 tested, 0.01% active | AID 588456; note: potency is the fitted concentration of half-maximal effect; nearly all actives have a fitted effect of over 50% in size
Target sequence (O89049 whole entry, looked up): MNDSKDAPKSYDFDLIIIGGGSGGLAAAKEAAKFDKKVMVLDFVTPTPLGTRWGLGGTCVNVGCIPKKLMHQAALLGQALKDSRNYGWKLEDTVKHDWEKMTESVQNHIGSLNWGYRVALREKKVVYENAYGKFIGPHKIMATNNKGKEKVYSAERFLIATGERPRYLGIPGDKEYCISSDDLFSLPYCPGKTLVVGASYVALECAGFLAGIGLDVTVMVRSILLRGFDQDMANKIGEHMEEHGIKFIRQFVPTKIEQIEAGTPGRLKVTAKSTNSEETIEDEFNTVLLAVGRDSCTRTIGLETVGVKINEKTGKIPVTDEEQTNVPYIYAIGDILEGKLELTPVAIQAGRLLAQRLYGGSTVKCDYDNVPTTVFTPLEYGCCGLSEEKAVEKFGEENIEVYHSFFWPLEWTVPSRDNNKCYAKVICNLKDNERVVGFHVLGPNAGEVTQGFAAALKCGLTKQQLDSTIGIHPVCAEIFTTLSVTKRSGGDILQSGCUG
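Rat TrxR1, dispensed at 90 nM, was prereduced with 400 uM NADPH (final) for 5 min at ~22 deg C, then incubated with compound 15 min before 400 uM selenite. A first-read NADPH fluorescence drop versus no-compound background flagged substrates.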
PKM2 act – activators of human pyruvate kinase M2 | P14618 | purified PKM2, Kinase-Glo ATP luminescence, activation; response scale: 0% is enzyme alone, no compound | Potency, µM (series often up to 57.5 µM), for the others: top-dose activation, most hits filed as activators | 260,000 tested, 0.34% active; note: potency is the fitted concentration of half-maximal effect; nearly all actives have a fitted effect of over 55% in size
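Purified hPK-M2 (>95%) run at intermediate activity with 0.1 mM ADP and 0.5 mM PEP in 50 mM imidazole pH 7.2, KCl, MgCl2; 1 h room temperature. ATP formed read by Kinase-Glo luminescence; normalized to uninhibited and no-enzyme controls.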
rTrxR1 inhibitor – inhibitors of rat thioredoxin reductase 1; AID 588453; Potency, µM (highest dose often 114 µM), for inactives: top-dose activity change, negative = inhibition, actives largely listed as inhibitors; O89049; 390,000 tested, 1% active; recombinant rTrxR1, NADPH fluorescence consumption, selenite substrate; note: potency is the fitted concentration of half-maximal effect; nearly all actives have a fitted effect of over 65% in size
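Rat TrxR1 (90 nM in the dispensed reagent) was pre-reduced with 400 uM NADPH for 5 min at room temperature, then incubated with compound for 15 min. After 400 uM selenite was added, NADPH fluorescence (Ex 340/Em 450 nm) was followed for 8 min.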
PI4K2A block – inhibitors of human PI4K2A. Q9BTU6. purified PI4K2A, ADP-Glo luminescence, 1 h; stronger effect = lower value. activity change, negative = inhibition, % at 76.9 µM. 420,000 tested, 0.13% active; in the data active = activity change below about -50%; inconclusive = mostly about -30% to -49%;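 note: -100% = wells without enzyme as full effect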
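Compounds are screened against recombinant PI4K2A using PI as substrate and ATP, the latter dispensed at 300 microM. Reactions run one hour at ambient temperature before ADP-Glo detection; full inhibition defined by wells lacking enzyme.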
GALK inhibitor – inhibitors of human galactokinase | P51570 | Purified GALK, Kinase-Glo residual ATP luminescence | Potency, µM (doses to about 57.5 µM), for the others: at the highest dose activity change, negative = inhibition, actives largely listed as inhibitors | 270,000 tested, 0.007% active; note: potency is the fitted concentration of half-maximal effect
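ATP-depletion format; final 35 uM ATP, 100 uM D-galactose, 5 nM enzyme; pH 8.0 HEPES/Mg2+ buffer; 60 min RT; luminescence read 10 min after detection reagent.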
An asterisk follows results filed as active; [ ] = another dose, or the depositor's remark. The list is not random: actives were taken first. Their share in the collection is about 1.2%. Unless noted, calls come from the whole dose curve; as a rule, active = well fitted curve in the direction sought with a large enough effect; inconclusive = small, poorly fitted or top-dose-only effect, or another doubt; inactive = no such curve, though single readings can be large; an effect the other way counts as inactive or inconclusive. Unless noted, % is set by controls: 0 for no effect and ±100 for the full control effect.

Screening Cc1[nH]n(-c2ncc(-c3ccc(Cl)cc3)s2)c(=O)c1C(c1ccc(Cl)cc1)C(C#N)C#N (stereo unspecified) returned TrxR1 substrate -7.7%, PKM2 act 3.5%, rTrxR1 inhibitor 11.2µM*, PI4K2A block 29.7 and GALK inhibitor -4.3%.
`Cc1ccc(-c2ccc(C(=O)Nc3ccccc3)o2)c2ccccc12` gave TrxR1 substrate 15.3%[57.1 µM], PKM2 act -8.7%, rTrxR1 inhibitor -16.1%[57.1 µM] and PI4K2A block -55.3*.
`C/C(=N\NC(=S)NCc1ccccc1)c1ccco1` gave TrxR1 substrate -11.9%, PKM2 act -2.4%, rTrxR1 inhibitor 79.4µM*, PI4K2A block 3.2 and GALK inhibitor -0.3%.
`CC(C)CNC(=O)OCc1cn(Cc2cccc(F)c2F)nn1` gave PI4K2A block -0.5.
For O=C(CCl)N1CCCC1c1ccc2c(c1)OCCO2 (stereo unspecified) the results were TrxR1 substrate 3.5%, rTrxR1 inhibitor 25.1µM*, PI4K2A block 9.8 and GALK inhibitor 0.5%.
`COc1cccc(-c2nc(CS(=O)CC(=O)O)c(C)o2)c1` (stereo unspecified) gave TrxR1 substrate 2.5%, PKM2 act 6.2%, rTrxR1 inhibitor -33.5%, PI4K2A block -1.5 and GALK inhibitor 2.6%.
Screening O=S(=O)(c1ccc2c(c1)OCCO2)C1CCC(S(=O)(=O)c2c(F)cccc2F)CC1 (stereo unspecified) returned TrxR1 substrate 7.4%, rTrxR1 inhibitor 4.2% and PI4K2A block 2.5.
For Cc1ccc(Cl)cc1N1CCN(C(=O)Cn2ncc3c4ccccc4n(C)c3c2=O)CC1 the results were TrxR1 substrate 15.0%, rTrxR1 inhibitor 16.1% and PI4K2A block 0.3.
`COc1ccc(NC(=O)c2cccc(N3CCCS3(=O)=O)c2)cc1OC` gave TrxR1 substrate -0.4%[57.1 µM], rTrxR1 inhibitor 8.5%[57.1 µM] and PI4K2A block 0.3.
For Cc1ccc(NC(=O)CN(C)C(=O)c2cccc(S(=O)(=O)N3CCc4ccccc4C3)c2)cc1 the results were PI4K2A block -1.6.
`O=C(c1ccc2c(c1)N(Cc1cccc(Cl)c1)C(=O)c1ccccc1S2(=O)=O)N1CCc2ccccc21` gave TrxR1 substrate -9.2%[57.1 µM], rTrxR1 inhibitor 12.7%[57.1 µM] and PI4K2A block 0.8.
COc1ccccc1CNC(=O)CN1C(=O)CSc2c1c(C)nn2-c1ccccc1 was read as TrxR1 substrate 0.7%[57.1 µM], rTrxR1 inhibitor 3.7%[57.1 µM] and PI4K2A block -2.2.
`CCc1ccc(NC(=O)CC2C(=O)N(c3ccc(F)cc3)C(=O)N2Cc2ccc(F)cc2)cc1` (stereo unspecified) gave TrxR1 substrate 4.1%, rTrxR1 inhibitor 18.0% and PI4K2A block -1.6.
For COc1cccc(CNC(=O)C2CCN(S(=O)(=O)c3ccccc3)CC2)c1 the results were TrxR1 substrate 6.6%, PKM2 act 25.1µM*, rTrxR1 inhibitor 36.7%, PI4K2A block -3.8 and GALK inhibitor 0.3%.
`O=C1OC(c2cccs2)=N/C1=C/c1ccc(-c2cccc(C(=O)O)c2)o1` gave TrxR1 substrate -16.6%, PKM2 act 3.4%, rTrxR1 inhibitor 35.5µM*, PI4K2A block -6.6 and GALK inhibitor 6.4%.
Screening O=C1NC(=S)NC1=Cc1ccco1 returned TrxR1 substrate -10.4%, rTrxR1 inhibitor 7.94µM* and PI4K2A block -0.1.
CCN(c1ccccc1)S(=O)(=O)c1ccc2[nH]cc(C(=O)NCc3ccc(C)cc3)c(=O)c2c1 was read as TrxR1 substrate 6.6%[57.1 µM], rTrxR1 inhibitor 45.7%[57.1 µM] and PI4K2A block -8.7.
For COCCn1c(=NC(=O)CCS(=O)(=O)c2ccccc2)sc2ccccc21 the results were TrxR1 substrate 3.6%, rTrxR1 inhibitor 7.08µM* and PI4K2A block 5.5.
`COc1ccc(C(=O)NC(Cc2c[nH]c3ccccc23)C(=O)O)cc1` (stereo unspecified) gave TrxR1 substrate 2.9%, rTrxR1 inhibitor 13.6% and PI4K2A block 0.3.
For CCc1nc2ccc(C(=O)NCc3ccc(OC)c(OC)c3)cc2nc1CC the results were TrxR1 substrate -0.5%[57.1 µM], rTrxR1 inhibitor 16.0%[57.1 µM] and PI4K2A block 1.7.
Cc1ccc2nc(-c3ccccc3F)c(Nc3ccc(Cl)cc3)n2c1 was read as TrxR1 substrate 94.3%, rTrxR1 inhibitor 15.3% and PI4K2A block -0.1.
Screening CCOc1ccc(C(=O)C(CCC(CN(C)C)C(=O)c2ccc(OCC)cc2)CN(C)C)cc1 (stereo unspecified) returned TrxR1 substrate -10.0%, PKM2 act 3.5%, rTrxR1 inhibitor 2.82µM*, PI4K2A block 6.4 and GALK inhibitor -0.2%.
Screening Cc1ccc2nc(SCC(=O)c3cc(C)n(C)c3C)[nH]c2c1 returned TrxR1 substrate -8.2%, PKM2 act -6.3%, rTrxR1 inhibitor -12.6%, PI4K2A block 4.1 and GALK inhibitor 2.0%.
`COc1ccccc1C1C(C(=O)c2cc3ccccc3o2)=C(O)C(=O)N1CCN1CCOCC1` (stereo unspecified) gave TrxR1 substrate -10.0%, PKM2 act -3.8%, rTrxR1 inhibitor 22.4µM*, PI4K2A block -11.2 and GALK inhibitor 3.7%.
`COc1cccc(CNC(=O)C2CCN(S(=O)(=O)c3ccc4c(c3)OCCO4)CC2)c1` gave TrxR1 substrate -13.8%, PKM2 act 11.2µM*, rTrxR1 inhibitor -11.2%, PI4K2A block -0.7 and GALK inhibitor -5.1%.
Screening CCOc1ccc(NC(=O)CSc2ccc(-c3ccco3)nn2)cc1 returned TrxR1 substrate 4.3%, PKM2 act -12.7%, rTrxR1 inhibitor inconclusive, PI4K2A block -5.1 and GALK inhibitor -1.1%.
`O=C(COc1cccnc1[N+](=O)[O-])c1ccc(Cl)s1` gave TrxR1 substrate -5.1%, PKM2 act -8.3%, rTrxR1 inhibitor 25.1µM*, PI4K2A block -8.1 and GALK inhibitor 1.2%.
`COc1ccc(NC(=O)CCNC(=O)C2CCN(S(=O)(=O)c3ccc(F)cc3)CC2)cc1OC` gave TrxR1 substrate 0.8%[57.1 µM], PKM2 act 4.47µM*, rTrxR1 inhibitor 26.6%[57.1 µM], PI4K2A block 10.6 and GALK inhibitor 0.3%.
O=C(OCc1ccc2c(c1)OCO2)c1cccc(S(=O)(=O)N2CCCCC2)c1 was read as TrxR1 substrate -2.4%, PKM2 act 1.7%, rTrxR1 inhibitor 2.7%, PI4K2A block -4.0 and GALK inhibitor 0.8%.
COc1cccc(NC(=O)CSc2ccc(-c3ccco3)nn2)c1 was read as TrxR1 substrate 5.0%, PKM2 act 3.16µM*, rTrxR1 inhibitor 28.2µM*, PI4K2A block -6.3 and GALK inhibitor -4.6%.
C=C(CN(C)C)C(=O)c1ccc(C)cc1C was read as TrxR1 substrate 15.5%[11.4 µM], rTrxR1 inhibitor 2µM* and PI4K2A block 11.6.
COc1ccc(-n2c(=O)c3ccccc3n(Cc3cccc(C)c3)c2=O)cc1 was read as TrxR1 substrate 1.5%, rTrxR1 inhibitor 0.2% and PI4K2A block -0.3.
For Cc1ccc(OCC(=O)N/N=C/c2ccco2)cc1 the results were TrxR1 substrate 1.9%[57.1 µM], PKM2 act -21.6%, rTrxR1 inhibitor 7.5%, PI4K2A block 5.8 and GALK inhibitor 1.4%.
CC(C(=O)O)N1C(=O)/C(=C/C=C/c2ccco2)SC1=S (stereo unspecified) was read as TrxR1 substrate -17.6%, PKM2 act 20.1%, rTrxR1 inhibitor 14.1µM*, PI4K2A block inconclusive and GALK inhibitor -1.9%.

Compound activity: PubChem BioAssay, National Center for Advancing Translational Sciences (NCATS)
